Results taken from PubChem BioAssay AID463193 (University of Pittsburgh Molecular Library Screening Center, 2010).
Hit rate of the full screen: of about 190,000 compounds, about 1,900 (1%) were called active.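 Rule for the calls: active = percentage of spot-positive cells more than 3 SD above its plate mean, without a fluorescence outlier flag or 80% toxicity; inconclusive = no clear call, values can overlap the other calls; inactive = the rest.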 This excerpt belongs to a sample that is enriched for actives.

experiment: GFP-LC3 puncta formation changes – imaging, high-content, MEF GFP-LC3, primary screen (AID 463193); settings: autophagy, at 10 µM; % cells with GFP-LC3 spots: stronger effect = higher value; toxicity: measured here: cell loss, nuclei count;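 for % cells with GFP-LC3 spots: spot-positive cell cutoff set from DMSO-treated cells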;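 for toxicity: cell loss after 18 h compound exposure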

Row | SMILES | % cells with GFP-LC3 spots | toxicity [%]
1 | CCOCCCNC(=O)C(NC(=O)c1ccccc1O)c1ccccc1 (configuration not stated) | 5.35% (inactive) | -34
2 | CC(=O)/C(=N\Nc1ccc(Cl)cc1Cl)Sc1cccc2cccnc12 | 80.1% (active) | -7.61
3 | Cc1c(/C=N/N2C(=O)C3C4C=CC(C4)C3C2=O)c2ccccc2n1C (configuration not stated) | 7.41% (inactive) | -40.2
4 | C=CCC(C(=O)c1ccccc1)[N+](C)(C)CC=C (configuration not stated) | 2.53% (inactive) | -14.3
5 | OC(CNCC1CCCO1)Cn1c2ccc(Br)cc2c2cc(Br)ccc21 (configuration not stated) | 7.36% (active) | 47
6 | CCOC(=O)C1CCCN(C(=O)c2cncc(Br)c2)C1 (configuration not stated) | 9.51% (inactive) | 4.79
7 | O=C(Cc1cccc2ccccc12)Nc1ccc2oc(-c3ccccc3)nc2c1 | 7.49% (inactive) | 12.1
8 | CCN1C(=O)/C(=C\N2CCN(c3ccccc3)CC2)SC1=S | 1.26% (inactive) | -4.66
9 | COCCNc1nc2nonc2nc1N(C)Cc1ccc(C)cc1 | 1.24% (inactive) | -31.9
10 | CC(=O)N/C(=C/c1ccc(Cl)cc1)C(=O)NCCc1c[nH]c2ccccc12 | 1.94% (inactive) | -16.7
11 | Cc1cccc(Cn2cnc3c(N)c(C)c(C)cc32)c1 | 1.71% (inactive) | 1.99
12 | CC(Oc1cccc(NC(=O)c2cccs2)c1)C(=O)c1ccccc1 (configuration not stated) | 9.23% (inactive) | 21.1
13 | C/C(=N\NC(=O)c1cc2c(s1)CCC(C)C2)c1cccnc1 (configuration not stated) | 17.7% (inactive) | -0.909
14 | Cc1ccccc1Cn1nc(C)c(NC(=O)C(F)(F)F)c1C | 25.2% (inactive) | -15.5
15 | CCCCS(=O)c1snnc1C (configuration not stated) | 3.68% (inactive) | 1.95
16 | CSc1nc(N)c(C#N)c(-c2ccccc2Cl)c1C#N | 1.32% (inactive) | 7.01
17 | O=C(O)CSCC(=O)Nc1cccc(C(F)(F)F)c1 | 6.64% (inactive) | 0
18 | CCN1C(=O)/C(=C\N2CCN(c3cccc(Cl)c3)CC2)SC1=S | 4.39% (active) | 13.1
19 | Cc1ccc(-n2cc(CN(C)Cc3nccn3C)c(-c3cccc(C)c3)n2)cc1 | 1% (inactive) | -0.155
20 | COc1ccc(C(=O)Nc2ccc(NC(=O)C(C)C)nc2)cc1 | 4.13% (inactive) | -1.69
21 | CCc1nnc(NC(=O)CCCSc2nc3ccccc3[nH]2)s1 | 1.66% (inactive) | -3.54

Row | SMILES | % cells with GFP-LC3 spots | toxicity [%]
22 | O=C(O)CCC(=O)Nc1nc2ccc([N+](=O)[O-])cc2s1 | 6.76% (inactive) | 11.6
23 | Cc1ccc(Cl)cc1N1CCN(C(=O)c2cccc3c(=O)c(C)c(-c4ccccc4)oc23)CC1 | 3.68% (inactive) | 9.69
24 | CC(=O)N/N=C(\C)c1ccc(Br)cc1Br | 20.7% (inactive) | 2.43
25 | CCN1CCN(CCNC(=O)c2ccc(/C=C3/Sc4ccccc4N(Cc4cccc(C)c4)C3=O)cc2)CC1 | 34.4% (inactive) | 30.3
26 | Cc1ccc(OCC(=O)Nc2ccc(-c3nc4ncccc4o3)cc2)cc1 | 13.3% (inactive) | -0.528
27 | CCN(CC)C(=O)CSc1nnc(C2CCCCC2)o1 | 4.79% (inactive) | -0.426
28 | CC(C)(C)NC(=O)CN(C(=O)c1csnn1)c1ccccc1-c1ccccc1 | 8.79% (active) | 5.01
29 | CCOCCCNC(=O)C(NC(=O)c1ccc(=O)[nH]c1)c1ccc(Cl)cc1 (configuration not stated) | 28% (active) | 44.6
30 | Cc1ccc(CC(=O)Nc2ccc(OC(F)F)c(Cl)c2)cc1C | 6.36% (inactive) | -11.9
31 | CCOC(=O)N1CC=C2C(C#N)=C(N)C(C#N)(C#N)[C@H](c3cccs3)[C@H]2C1 | 11.3% (inactive) | -6.29
32 | COc1cc(/C=C/C2=CC(C)(C)NC(=S)N2)cc(OC)c1OC | 1.56% (inactive) | 6.84
33 | CC(=O)NC1=NN(C(C)=O)C(C)(c2ccc(Cl)s2)S1 (configuration not stated) | 21.9% (active) | 54.1
34 | CC1=CC(=C(C#N)c2nc3ccccc3s2)C=C(C)N1c1ccc(F)cc1F | 27.8% (active) | 15.8
35 | CCOc1cc(NC(=O)c2cnccn2)c(OCC)cc1NC(=O)c1ccc(C)cc1 | 16.1% (active) | -0.236
36 | COc1ccc(-n2ncc3c(N4CCCc5ccccc54)ncnc32)cc1 | 7.91% (inactive) | 7.86
37 | COC(=O)c1c(C)[nH]c(C)c1-c1ccc([N+](=O)[O-])cc1 | 18.2% (inactive) | 38.9
38 | CS(=O)(=O)N(CC(=O)N/N=C/c1ccccn1)c1ccc(Oc2ccccc2)cc1 | 19.6% (inactive) | 9.84
39 | O=C(CSc1nc(-c2ccco2)cc(C(F)(F)F)n1)N1CCc2ccccc2C1 | 0.274% (inactive) | -3.54
40 | Cn1c(C(=O)NCCCN2CCN(c3cccc(Cl)c3)CC2)cc2c(=O)n(C)c3ccccc3c21 | 6.58% (inactive) | 2.89
41 | Cc1cccc(COc2ccccc2/C=N/Nc2ccc([N+](=O)[O-])cc2)c1 | 1.93% (inactive) | 8.3
